Among the data in PubChem BioAssay (NCATS) are Potency values, retold here.

Inconclusive results are not listed. Calls of active or inactive are those of the source. Calls come from the whole dose curve.
Potency is the fitted concentration of half-maximal effect.

The target in this assay is Cytochrome P450 1A2 (Homo sapiens) (UniProt P05177). The experiment in a line: p450-cyp1a2 (AID 410). The following applies: recombinant CYP1A2, luciferin-ME demethylation, luminescence; series mostly up to 57 µM. The protocol: The P450 gene superfamily is involved in metabolism and the clearance of xenobiotics. This assay used human CYP1A2 to measure the demethylation of luciferin 6' methyl ether (Luciferin-ME; Promega-Glo) to luciferin. The luciferin is then measured by luminescence after the addition of a luciferase detection regeant. Luciferin-ME concentration in the assay was equal to its Km for CYP1A2.
Cytochrome P450 1A2 (Homo sapiens), sequence (P05177 whole entry, looked up): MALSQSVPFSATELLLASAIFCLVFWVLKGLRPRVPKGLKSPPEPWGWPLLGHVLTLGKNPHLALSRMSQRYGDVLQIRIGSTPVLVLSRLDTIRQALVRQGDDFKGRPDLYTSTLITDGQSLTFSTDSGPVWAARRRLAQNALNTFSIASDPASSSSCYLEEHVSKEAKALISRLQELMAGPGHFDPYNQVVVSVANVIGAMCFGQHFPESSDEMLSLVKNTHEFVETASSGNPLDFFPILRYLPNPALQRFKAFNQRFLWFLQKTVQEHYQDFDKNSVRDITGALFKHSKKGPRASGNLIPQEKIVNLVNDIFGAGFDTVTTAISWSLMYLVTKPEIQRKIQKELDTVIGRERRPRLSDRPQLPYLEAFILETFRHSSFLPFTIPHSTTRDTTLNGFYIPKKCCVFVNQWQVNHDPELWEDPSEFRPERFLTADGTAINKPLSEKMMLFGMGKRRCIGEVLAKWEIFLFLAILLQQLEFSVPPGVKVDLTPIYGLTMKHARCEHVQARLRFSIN
NCGC Assay Protocol Summary:
Two uL of enzyme and substrate mix (final concentrations: 20nM CYP1A2, 100uM Luciferin-ME, 100mM KPO4) were dispensed into a white, solid bottom 1536-well microtiter plate. 23nL of compound was transferred by a pin tool. The plate was incubated at room temperature for 10 min. Two uL of an NADPH regeneration solution (Promega supplied reagent) was dispensed and the reaction was allowed to continue for 60 min at room temperature. Then the reaction was stopped by reconstituted detection reagent. After another 20 min of incubation the plate was read on the ViewLux (Perkin Elmer) at 60 sec exposure and 2x2 binning. This protocol was carried out with Promega-Glo reagents and further information can be found at http://www.promega.com/tbs/tb325/tb325.pdf. Data were normalized to the to AC100 inhibition (57 uM furafylline).
Consider `CCNc1ncc2ncc(=O)n(Cc3cccc(OC)c3)c2n1`, for which the Potency was 3.98 µM (active).
As for `COc1ccccc1CNc1ncncc1-c1ccccc1Cl`, the Potency was 10 µM (active).
Turning to `COc1ccccc1CNc1ncnc2ccc(-c3ccc(C(=O)N(C)C)cc3)cc12`, the Potency was 12.6 µM (active).
Under `COc1ccccc1CNc1ncnc2ccc(-c3cccc(NS(C)(=O)=O)c3)cc12` stands 3.98 µM (active); under `O=c1c(-c2ccccc2)nc2cnc(N3CCOCC3)nc2n1CCc1ccccc1`, 12.6 µM (active).
Regarding `CN1CCN(c2nc(-c3cccnc3)nc3ccccc23)CC1`, the Potency is 3.16 µM (active).
Consider `COc1cccc(-c2cncnc2NCc2ccccc2OC)c1`, for which the Potency is 3.98 µM (active).
Turning to `COc1ccccc1-c1nc(NC2CC2)c2ccccc2n1`, the Potency is 0.316 µM (active).
On to `COCCn1c(=O)c(-c2cccs2)nc2cnc(N3CCNCC3)nc21`, for which the Potency is 3.98 µM (active).
As for `CCNc1ncc2nc(CCc3ccccc3)c(=O)n(Cc3cccc(OC)c3)c2n1`, the figure is 12.6 µM (active).
On to `c1cn(-c2ncnc3ccc(-c4ccoc4)cc23)cn1`, for which the Potency is 1.26 µM (active).
As for `CN(C)c1ccc(-c2cc(N(C)Cc3ccco3)ncn2)cc1`, the figure is 0.316 µM (active).
Turning to `COc1ccc(Oc2ncc3nc(C)c(=O)n(Cc4cccs4)c3n2)cc1`, the Potency was 10 µM (active).
As for `CN1CCN(c2ncc3nc(-c4cn(C)c5ccccc45)c(=O)n(C[C@H]4CCCO4)c3n2)CC1`, the figure is 6.31 µM (active); as for `COc1ccc(Oc2ncc3nc(-c4cccc(C#N)c4)c(=O)n(CCC#N)c3n2)cc1`, 25.1 µM (active); as for `O=c1cc(O)cc(/C=C\c2ccc(O)c(O)c2)o1`, “inactive”.
On to `c1ccc2c(NCCN3CCOCC3)nc(-c3ccoc3)nc2c1`, for which the Potency is 5.01 µM (active).
As for `COc1cccc(Cn2c(=O)c(CCc3ccccc3)nc3cnc(N4CCN(C)CC4)nc32)c1`, the figure is 15.8 µM (active).
For the compound `COc1ccc(CNc2cc(-c3cccc(NS(C)(=O)=O)c3)ncn2)c(OC)c1`, the Potency is 15.8 µM (active).
Under `COc1ccc2[nH]cc(CCNc3ncncc3-c3ccccc3OC)c2c1` stands 2.51 µM (active).
Turning to `N#CCCn1c(=O)c(-c2cccc(C#N)c2)nc2cnc(Oc3cccc(Cl)c3)nc21`, the Potency result is “inactive”.
As for `COc1ccc(-n2c(=O)c(-c3cccs3)nc3cnc(N4CCN(C)CC4)nc32)cc1`, the figure is 2.51 µM (active); as for `Cc1cnc(CNc2ncnc3ccc(-c4ccccc4Cl)cc23)cn1`, 6.31 µM (active).
For the compound `COc1ccc(-c2nc3cnc(N4CCOCC4)nc3n(-c3ccc(OC)cc3)c2=O)cc1`, the Potency is 10 µM (active).
On to `c1cncc(CNc2nc(-c3cccnc3)nc3ccccc23)c1`, for which the Potency is 0.316 µM (active).
As for `O=C(c1ccco1)N1CCC2(CC1)CN(c1cccc(-c3ccccc3)c1)C2`, the figure is 7.94 µM (active); as for `COc1ccc2[nH]cc(CCNc3ncnc4ccc(-c5ccccc5OC)cc34)c2c1`, 7.94 µM (active).
As for `O=C(c1cc(C(F)(F)F)cc(C(F)(F)F)c1)N1CCC2(CCCN(c3ncccn3)C2)CC1`, the Potency is 31.6 µM (active).
With `CN(C)c1ccc(-c2cncnc2NCCc2cnc[nH]2)cc1`, the Potency was 1.26 µM (active).
Take `COc1ccc(-c2nc3cnc(N4CCN(C)CC4)nc3n(CCc3ccccc3)c2=O)cc1`: the Potency entry is “inactive”.
As for `c1ccc(Nc2nc(-c3cccnc3)nc3ccccc23)cc1`, the figure is 0.398 µM (active).
For `COCCn1c(=O)c(CCc2ccccc2)nc2cnc(N(C)C)nc21`, the Potency is 1.26 µM (active).
`c1ccc(Nc2nc(-c3ccoc3)nc3ccccc23)cc1`: the Potency was 0.2 µM (active).
Under `CN(C)c1ccc(-c2nccc(Nc3ccc(F)cc3)n2)cc1` stands 0.501 µM (active); under `COc1ccccc1-c1nc(N2CCN(C)CC2)c2ccccc2n1`, 12.6 µM (active).
`CN1CCN(c2ncc3nc(-c4ccccc4)c(=O)n(Cc4cccs4)c3n2)CC1`: the Potency was 15.8 µM (active).
For `c1ccc(CNc2nc(-c3cccnc3)nc3ccccc23)cc1`, the Potency was 0.398 µM (active).
Consider `COc1ccc2[nH]cc(CCNc3ncncc3-c3ccccc3Cl)c2c1`, for which the Potency is 0.631 µM (active).
Regarding `COc1cccc(Cn2c(=O)cnc3cnc(Nc4cccc(OC)c4)nc32)c1`, the Potency is 3.98 µM (active).
Under `COc1cc2cc3c4c(cc(OC)c(OC)c4c2cc1OC)CCN3C` stands 0.0794 µM (active).
